Results: PubChem BioAssay AID1159580 (chemical genetic matrix, 2015)
Where “and” joins values, the source holds several entries; their conditions need not be identical. Equal values may be shown once. Out of some 5,500 compounds screened, about 2,000 (36%) were called active. Roughly 18% stayed inconclusive and do not appear here. No stated cut-off is given here; in the data, active means normalized growth mostly below about 0.91 (no sharp cut-off); inconclusive means no clear call, values can overlap the other calls; inactive means mostly above about 0.92. This is one part of the list.

Experiment: chemical genetic growth profiling, strain panel (AID 1159580);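 further: tested at 20 µM; growth read once vehicle control cultures reached saturation at 30 °C; 1 = growth at the plate median or of vehicle wells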
Conditions: S. cerevisiae deletion strains, growth OD

Measured: normalized growth

CC(C)c1cc2c(c(O)c1O)[C@@]1(C(=O)O)CCCC(C)(C)C1CC2 (stereo partly specified)
0.962 (inactive) and 0.657 (active): locus YJL095W, strain BCK1, stronger effect = lower value
active: locus YAL026C, strain drs2, stronger effect = lower value 0.835 | locus YAL030W, strain snc1, stronger effect = lower value 0.917 | locus YBR009C, strain hhf1, stronger effect = lower value 0.775 | locus YCL011C, strain gbp2, stronger effect = lower value 0.908 | locus YCL016C, strain dcc1, stronger effect = lower value 0.886 | locus YDL192W, strain arf1, stronger effect = lower value 0.874 | locus YDR392W, strain spt3, stronger effect = lower value 0.24 | locus YER155C, strain BEM2 (second series), stronger effect = lower value 0.697 | locus YGL173C, strain kem1, stronger effect = lower value 0.885 | locus YGR229C, strain SMI1, stronger effect = lower value 0.207 | locus YHR013C, strain ard1, stronger effect = lower value 0.705 | locus YHR030C, strain SLT2, stronger effect = lower value 0.903 and 0.663 | locus YHR079C, strain IRE1, stronger effect = lower value 0.341 | locus YJL095W, strain BCK1 (second series), stronger effect = lower value 0.86 | locus YJL164C, strain tpk1, stronger effect = lower value 0.908 | locus YJL166W, strain qcr8, stronger effect = lower value 0.462 | locus YKL085W, strain MDH1 (second series), stronger effect = lower value 0.913 | locus YKL085W, strain MDH1, stronger effect = lower value 0.913 | locus YKR001C, strain vps1, stronger effect = lower value 0.866 | locus YLL041C, strain sdh2, stronger effect = lower value 0.664 | locus YLR027C, strain aat2, stronger effect = lower value 0.884 | locus YLR113W, strain HOG1, stronger effect = lower value 0.434 | locus YLR221C, strain rsa3, stronger effect = lower value 0.792 | locus YLR258W, strain gsy2, stronger effect = lower value 0.859 | locus YLR262C, strain YPT6 (second series), stronger effect = lower value 0.552 | locus YLR262C, strain YPT6, stronger effect = lower value 0.546 | locus YLR320W, strain mms22, stronger effect = lower value 0.809 | locus YLR418C, strain cdc73, stronger effect = lower value 0.642 | locus YMR058W, strain fet3, stronger effect = lower value 0.815 | locus YMR125W, strain sto1, stronger effect = lower value 0.827 | locus YMR205C, strain PFK2, stronger effect = lower value 0.873 | locus YMR307W, strain GAS1, stronger effect = lower value 0.472 | locus YNL071W, strain lat1, stronger effect = lower value 0.207 | locus YNL271C, strain bni1, stronger effect = lower value 0.908 | locus YNL298W, strain CLA4, stronger effect = lower value 0.874 | locus YOR070C, strain gyp1, stronger effect = lower value 0.92 | locus YOR231W, strain MKK1, stronger effect = lower value 0.394 | locus YPL051W, strain arl3, stronger effect = lower value 0.897 | locus YPL240C, strain hsp82, stronger effect = lower value 0.614 | locus YPL241C, strain CIN2, stronger effect = lower value 0.914 | locus YPL256C, strain CLN2, stronger effect = lower value 0.421
inactive: locus YAL021C, strain ccr4, stronger effect = lower value 0.988 | locus YBL061C, strain skt5, stronger effect = lower value 0.953 | locus YBR021W, strain FUR4, stronger effect = lower value 1.01 | locus YBR023C, strain chs3, stronger effect = lower value 0.956 | locus YBR171W, strain sec66, stronger effect = lower value 0.975 | locus YBR229C, strain ROT2, stronger effect = lower value 1.01 | locus YBR231C, strain swc5, stronger effect = lower value 0.969 | locus YBR279W, strain paf1, stronger effect = lower value 0.948 | locus YCL029C, strain bik1, stronger effect = lower value 1.01 | locus YCL061C, strain MRC1, stronger effect = lower value 0.954 | locus YCL069W, strain vba3, stronger effect = lower value 0.998 | locus YCR088W, strain abp1, stronger effect = lower value 0.991 | locus YDL005C, strain med2, stronger effect = lower value 1 | locus YDL035C, strain GPR1, stronger effect = lower value 0.943 | locus YDL040C, strain nat1, stronger effect = lower value 0.99 | locus YDL074C, strain BRE1, stronger effect = lower value 0.946 | locus YDL101C, strain DUN1, stronger effect = lower value 1.01 | locus YDL134C, strain PPH21, stronger effect = lower value 0.993 | locus YDL185W, strain tfp1, stronger effect = lower value 0.998 | locus YDR001C, strain nth1, stronger effect = lower value 0.997 | locus YDR069C, strain doa4, stronger effect = lower value 0.923 | locus YDR101C, strain arx1, stronger effect = lower value 1.02 | locus YDR137W, strain rgp1, stronger effect = lower value 0.876 | locus YDR150W, strain NUM1, stronger effect = lower value 0.929 | locus YDR159W, strain sac3, stronger effect = lower value 0.902 | locus YDR162C, strain NBP2, stronger effect = lower value 0.851 | locus YDR195W, strain ref2 0.979 | locus YDR297W, strain sur2, stronger effect = lower value 0.982 | locus YDR318W, strain mcm21, stronger effect = lower value 0.959 | locus YDR334W, strain swr1, stronger effect = lower value 1 | locus YDR335W, strain msn5, stronger effect = lower value 0.988 | locus YDR388W, stronger effect = lower value 1 | locus YDR502C, strain sam2, stronger effect = lower value 0.972 | locus YEL003W, strain gim4, stronger effect = lower value 0.94 | locus YEL037C, strain rad23, stronger effect = lower value 0.992 | locus YEL061C, strain CIN8 (second series), stronger effect = lower value 0.993 | locus YEL061C, strain CIN8, stronger effect = lower value 0.968 | locus YER015W, strain faa2, stronger effect = lower value 0.987 | locus YER016W, strain bim1, stronger effect = lower value 0.971 | locus YER110C, stronger effect = lower value 1.03 | locus YER111C, strain swi4, stronger effect = lower value 0.975 | locus YER155C, strain BEM2, stronger effect = lower value 1.04 | locus YER167W, strain BCK2, stronger effect = lower value 0.981 | locus YFR010W, strain ubp6, stronger effect = lower value 0.944 | locus YGL078C, strain dbp3, stronger effect = lower value 0.957 | locus YGL086W, strain mad1, stronger effect = lower value 0.94 | locus YGL167C, strain pmr1, stronger effect = lower value 0.978 | locus YGL227W, strain vid30, stronger effect = lower value 1 | locus YGL240W, strain doc1, stronger effect = lower value 0.938 | locus YGL248W, strain PDE1, stronger effect = lower value 0.962 | locus YGL253W, strain hxk2, stronger effect = lower value 0.976 | locus YGR078C, strain PAC10, stronger effect = lower value 0.873 | locus YGR135W, strain pre9, stronger effect = lower value 0.969 | locus YGR252W, strain gcn5, stronger effect = lower value 0.903 | locus YHR027C, strain rpn1, stronger effect = lower value 0.956 | locus YHR079C, strain IRE1 (second series), stronger effect = lower value 1 | locus YHR094C, strain hxt1, stronger effect = lower value 1.01 | locus YHR129C, strain ARP1, stronger effect = lower value 0.921 | locus YHR142W, strain chs7, stronger effect = lower value 0.969 | locus YHR200W, strain rpn10, stronger effect = lower value 0.984 | locus YIL066C, strain RNR3, stronger effect = lower value 0.937 | locus YIL073C, strain SPO22, stronger effect = lower value 0.936 | locus YIL125W, strain kgd1, stronger effect = lower value 0.958 | locus YIR030C, strain dcg1, stronger effect = lower value 1.01 | locus YJL092W, strain hpr5, stronger effect = lower value 0.98 | locus YJL115W, strain asf1, stronger effect = lower value 1.01 | locus YJL129C, strain trk1, stronger effect = lower value 1.04 | locus YJL134W, strain LCB3, stronger effect = lower value 1.02 | locus YJL154C, strain vps35, stronger effect = lower value 1 | locus YJL168C, strain set2, stronger effect = lower value 1.01 | locus YJL187C, strain SWE1 (second series), stronger effect = lower value 0.973 | locus YJL187C, strain SWE1, stronger effect = lower value 0.972 | locus YJR043C, strain POL32, stronger effect = lower value 0.982 | locus YJR066W, strain TOR1, stronger effect = lower value 0.84 | locus YJR075W, strain HOC1, stronger effect = lower value 0.947 | locus YKL009W, strain mrt4, stronger effect = lower value 0.95 | locus YKL068W, stronger effect = lower value 1.02 | locus YKL160W, strain elf1, stronger effect = lower value 0.957 | locus YKR026C, strain gcn3, stronger effect = lower value 0.994 | locus YKR091W, strain srl3, stronger effect = lower value 0.988 | locus YLL001W, strain dnm1, stronger effect = lower value 0.984 | locus YLL026W, stronger effect = lower value 0.932 | locus YLR039C, strain RIC1, stronger effect = lower value 0.831 | locus YLR058C, strain SHM2, stronger effect = lower value 1 | locus YLR102C, strain apc9, stronger effect = lower value 1.01 | locus YLR268W, strain sec22, stronger effect = lower value 0.901 | locus YLR330W, strain CHS5, stronger effect = lower value 0.944 | locus YLR342W, strain FKS1 (second series), stronger effect = lower value 0.84 | locus YLR342W, strain FKS1, stronger effect = lower value 0.968 | locus YLR357W, strain rsc2, stronger effect = lower value 0.949 | locus YLR370C, strain arc18, stronger effect = lower value 0.974 | locus YLR371W, strain rom2, stronger effect = lower value 0.976 | locus YLR384C, strain iki3, stronger effect = lower value 1 | locus YML016C, strain PPZ1, stronger effect = lower value 0.994 | locus YML032C, strain rad52, stronger effect = lower value 0.993 | locus YML120C, strain ndi1, stronger effect = lower value 0.984 | locus YML124C, strain tub3, stronger effect = lower value 1.01 | locus YMR078C, strain ctf18, stronger effect = lower value 1 | locus YMR129W, stronger effect = lower value 0.99 | locus YMR223W, strain ubp8, stronger effect = lower value 0.964 | locus YMR231W, strain pep5, stronger effect = lower value 0.97 | locus YNL067W, strain RPL9B, stronger effect = lower value 0.972 | locus YNL153C, strain GIM3, stronger effect = lower value 0.985 | locus YNL183C, strain NPR1, stronger effect = lower value 0.9 | locus YNL209W, strain ssb2, stronger effect = lower value 0.962 | locus YNL233W, strain BNI4, stronger effect = lower value 0.955 | locus YNL248C, strain rpa49, stronger effect = lower value 0.98 | locus YNL250W, strain rad50, stronger effect = lower value 1.01 | locus YNL307C, strain MCK1, stronger effect = lower value 0.956 | locus YNL322C, strain KRE1 (second series), stronger effect = lower value 1.03 | locus YNR049C, strain mso1, stronger effect = lower value 0.997 | locus YNR052C, strain pop2, stronger effect = lower value 0.973 | locus YOL012C, strain htz1 0.721 | locus YOL147C, strain pex11, stronger effect = lower value 1.04 | locus YOR001W, strain rrp6, stronger effect = lower value 0.992 | locus YOR061W, strain CKA2, stronger effect = lower value 1 | locus YOR069W, strain VPS5, stronger effect = lower value 0.998 | locus YOR080W, strain dia2, stronger effect = lower value 0.987 | locus YOR083W, strain WHI5, stronger effect = lower value 0.965 | locus YOR106W, strain vam3, stronger effect = lower value 0.871 | locus YOR136W, strain idh2, stronger effect = lower value 1 | locus YOR144C, strain elg1, stronger effect = lower value 1.01 | locus YOR184W, strain ser1, stronger effect = lower value 0.964 | locus YOR265W, strain rbl2, stronger effect = lower value 0.982 | locus YOR270C, strain vph1, stronger effect = lower value 0.954 | locus YOR290C, strain snf2, stronger effect = lower value 0.945 | locus YOR316C, strain cot1, stronger effect = lower value 1.02 | locus YPL078C, strain atp4, stronger effect = lower value 1.01 | locus YPL106C, strain sse1, stronger effect = lower value 0.968 | locus YPR119W, strain clb2, stronger effect = lower value 1.03 | locus YPR141C, strain kar3, stronger effect = lower value 0.992 | locus YPR163C, strain tif3, stronger effect = lower value 0.964 | locus YPR167C, strain met16, stronger effect = lower value 1 | strain wtn01, stronger effect = lower value 0.936
